The supplement of paper PMC11732987, “Enantioselective OTUD7B fragment discovery through chemoproteomics screening and high-throughput optimisation” (Communications Chemistry, 2025)
A number with no mark means an inactive call.

How the values were obtained:
Assay in all cases: log2 ratio of Biotin-Ahx-Ub-VS probe labelling (fragment/DMSO); higher = less target engagement (more negative = stronger competition), active = hit call of the paper (q ≤ 0.05, log2 ratio ≤ -1)
Details in all cases: compound concentration: 200 uM; treatment time: 3 h
[1] = target: T1, OTUD6B (UniProt Q8N6M0)
T1 sequence (whole entry): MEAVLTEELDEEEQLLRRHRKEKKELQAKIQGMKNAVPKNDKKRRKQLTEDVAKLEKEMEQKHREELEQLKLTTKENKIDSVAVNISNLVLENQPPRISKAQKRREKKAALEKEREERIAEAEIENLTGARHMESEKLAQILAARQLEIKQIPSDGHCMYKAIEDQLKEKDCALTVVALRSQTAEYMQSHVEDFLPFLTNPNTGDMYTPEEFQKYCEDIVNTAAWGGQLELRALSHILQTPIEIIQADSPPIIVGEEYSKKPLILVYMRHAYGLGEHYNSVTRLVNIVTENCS
Summary of the method: (§1)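 HEK293T lysate (495 µg per sample, in Tris/CHAPS/IGEPAL buffer with protease inhibitors) was exposed in triplicate for 3 h to fragment at 200 µM or to vehicle, then to Biotin-Ahx-Ub-VS at 0.5 µM final for 1 h. Labelled DUBs were enriched on NeutrAvidin, digested with LysC and trypsin, and analysed by diaPASEF LC-MS/MS. Spectronaut label-free quantities were normalised to the global median, and values are average log2 ratios of fragment over vehicle from an unpaired t-test. Only proteins with ≥2 unique peptides were used.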

[2] = target: T2, OTUD7B (UniProt Q6GQQ9)
T2 sequence (whole entry): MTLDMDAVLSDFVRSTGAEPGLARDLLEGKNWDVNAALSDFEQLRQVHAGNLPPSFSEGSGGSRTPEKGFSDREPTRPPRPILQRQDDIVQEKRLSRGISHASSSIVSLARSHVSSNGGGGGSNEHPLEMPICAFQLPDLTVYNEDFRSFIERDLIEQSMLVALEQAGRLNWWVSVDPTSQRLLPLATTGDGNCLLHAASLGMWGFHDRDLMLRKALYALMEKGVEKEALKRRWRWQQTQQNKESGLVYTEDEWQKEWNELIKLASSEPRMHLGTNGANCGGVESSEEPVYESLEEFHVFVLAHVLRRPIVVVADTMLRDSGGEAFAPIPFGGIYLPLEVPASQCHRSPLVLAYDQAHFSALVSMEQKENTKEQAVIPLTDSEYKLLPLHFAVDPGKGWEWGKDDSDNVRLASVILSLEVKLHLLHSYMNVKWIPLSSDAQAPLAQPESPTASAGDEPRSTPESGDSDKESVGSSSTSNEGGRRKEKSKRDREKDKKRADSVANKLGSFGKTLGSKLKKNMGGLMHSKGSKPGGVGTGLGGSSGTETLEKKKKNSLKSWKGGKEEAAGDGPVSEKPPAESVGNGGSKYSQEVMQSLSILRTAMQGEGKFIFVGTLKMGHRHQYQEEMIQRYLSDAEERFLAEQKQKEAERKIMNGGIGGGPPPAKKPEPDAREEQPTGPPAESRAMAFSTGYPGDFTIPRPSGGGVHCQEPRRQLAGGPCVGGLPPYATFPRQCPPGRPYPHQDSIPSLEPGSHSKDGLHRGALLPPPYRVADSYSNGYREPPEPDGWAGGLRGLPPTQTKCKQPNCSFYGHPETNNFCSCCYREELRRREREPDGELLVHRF
Summary of the method: as §1

[3] = target: PRPF8 (UniProt Q6P2Q9)
Summary of the method: as §1

[4] = target: T3, PSMD7 (UniProt P51665)
T3 sequence (whole entry): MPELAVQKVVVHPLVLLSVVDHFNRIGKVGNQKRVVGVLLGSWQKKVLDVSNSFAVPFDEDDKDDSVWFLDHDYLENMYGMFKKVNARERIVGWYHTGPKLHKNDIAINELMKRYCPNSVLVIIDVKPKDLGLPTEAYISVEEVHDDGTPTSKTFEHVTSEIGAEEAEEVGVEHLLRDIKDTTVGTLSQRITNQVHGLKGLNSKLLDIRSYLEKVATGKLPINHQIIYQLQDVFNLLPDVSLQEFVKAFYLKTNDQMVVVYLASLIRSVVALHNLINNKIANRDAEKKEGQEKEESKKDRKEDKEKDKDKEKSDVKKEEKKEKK
Summary of the method: as §1

[5] = target: UCHL1 (UniProt P09936)
Summary of the method: as §1

[6] = target: T4, UCHL3 (UniProt P15374)
T4 sequence (whole entry): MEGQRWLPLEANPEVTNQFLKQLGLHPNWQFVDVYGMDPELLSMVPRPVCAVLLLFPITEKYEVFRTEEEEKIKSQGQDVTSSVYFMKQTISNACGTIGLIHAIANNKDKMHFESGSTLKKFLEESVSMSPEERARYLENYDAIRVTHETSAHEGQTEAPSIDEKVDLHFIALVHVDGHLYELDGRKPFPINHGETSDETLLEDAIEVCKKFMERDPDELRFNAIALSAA
Summary of the method: as §1

[7] = target: T5, UCHL5 (UniProt Q9Y5K5)
T5 sequence (whole entry): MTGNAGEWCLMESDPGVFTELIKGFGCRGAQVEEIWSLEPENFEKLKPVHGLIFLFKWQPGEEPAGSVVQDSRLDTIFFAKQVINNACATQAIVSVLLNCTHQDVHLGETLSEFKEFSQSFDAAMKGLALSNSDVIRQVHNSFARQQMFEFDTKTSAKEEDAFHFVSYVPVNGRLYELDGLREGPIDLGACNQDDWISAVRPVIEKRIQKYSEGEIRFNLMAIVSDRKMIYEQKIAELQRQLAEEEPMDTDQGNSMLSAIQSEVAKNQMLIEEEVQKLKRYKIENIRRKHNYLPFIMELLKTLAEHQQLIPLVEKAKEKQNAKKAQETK
Summary of the method: as §1

[8] = target: USP10 (UniProt Q14694)
Summary of the method: as §1

[9] = target: T6, USP15 (UniProt Q9Y4E8)
T6 sequence (whole entry): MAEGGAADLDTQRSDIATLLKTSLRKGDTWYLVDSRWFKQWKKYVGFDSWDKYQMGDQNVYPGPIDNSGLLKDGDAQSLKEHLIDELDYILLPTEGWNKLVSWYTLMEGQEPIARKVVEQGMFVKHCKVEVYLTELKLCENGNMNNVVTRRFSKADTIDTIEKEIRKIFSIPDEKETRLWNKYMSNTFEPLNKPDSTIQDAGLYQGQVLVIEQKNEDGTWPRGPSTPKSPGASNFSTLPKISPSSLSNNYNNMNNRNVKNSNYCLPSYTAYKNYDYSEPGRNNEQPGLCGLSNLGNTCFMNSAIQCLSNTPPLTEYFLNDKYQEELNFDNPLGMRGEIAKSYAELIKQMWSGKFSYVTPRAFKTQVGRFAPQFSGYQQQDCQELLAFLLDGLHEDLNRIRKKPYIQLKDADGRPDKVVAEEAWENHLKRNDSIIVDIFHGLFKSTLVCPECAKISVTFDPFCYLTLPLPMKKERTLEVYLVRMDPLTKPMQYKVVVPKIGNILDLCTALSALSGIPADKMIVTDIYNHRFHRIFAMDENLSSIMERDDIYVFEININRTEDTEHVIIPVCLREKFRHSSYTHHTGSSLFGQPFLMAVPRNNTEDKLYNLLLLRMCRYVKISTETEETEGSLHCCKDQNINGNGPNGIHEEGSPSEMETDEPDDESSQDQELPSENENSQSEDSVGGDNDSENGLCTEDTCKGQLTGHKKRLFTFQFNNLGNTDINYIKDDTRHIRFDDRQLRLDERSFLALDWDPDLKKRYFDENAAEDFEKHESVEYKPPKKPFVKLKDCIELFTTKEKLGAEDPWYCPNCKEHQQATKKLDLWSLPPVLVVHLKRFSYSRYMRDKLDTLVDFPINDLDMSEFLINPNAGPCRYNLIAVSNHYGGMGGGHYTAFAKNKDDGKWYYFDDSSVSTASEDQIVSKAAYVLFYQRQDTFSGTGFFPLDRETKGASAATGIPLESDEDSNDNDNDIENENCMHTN
Summary of the method: as §1

[10] = target: USP16 (UniProt Q9Y5T5)
Summary of the method: as §1

USP10, sequence (Q14694 whole entry): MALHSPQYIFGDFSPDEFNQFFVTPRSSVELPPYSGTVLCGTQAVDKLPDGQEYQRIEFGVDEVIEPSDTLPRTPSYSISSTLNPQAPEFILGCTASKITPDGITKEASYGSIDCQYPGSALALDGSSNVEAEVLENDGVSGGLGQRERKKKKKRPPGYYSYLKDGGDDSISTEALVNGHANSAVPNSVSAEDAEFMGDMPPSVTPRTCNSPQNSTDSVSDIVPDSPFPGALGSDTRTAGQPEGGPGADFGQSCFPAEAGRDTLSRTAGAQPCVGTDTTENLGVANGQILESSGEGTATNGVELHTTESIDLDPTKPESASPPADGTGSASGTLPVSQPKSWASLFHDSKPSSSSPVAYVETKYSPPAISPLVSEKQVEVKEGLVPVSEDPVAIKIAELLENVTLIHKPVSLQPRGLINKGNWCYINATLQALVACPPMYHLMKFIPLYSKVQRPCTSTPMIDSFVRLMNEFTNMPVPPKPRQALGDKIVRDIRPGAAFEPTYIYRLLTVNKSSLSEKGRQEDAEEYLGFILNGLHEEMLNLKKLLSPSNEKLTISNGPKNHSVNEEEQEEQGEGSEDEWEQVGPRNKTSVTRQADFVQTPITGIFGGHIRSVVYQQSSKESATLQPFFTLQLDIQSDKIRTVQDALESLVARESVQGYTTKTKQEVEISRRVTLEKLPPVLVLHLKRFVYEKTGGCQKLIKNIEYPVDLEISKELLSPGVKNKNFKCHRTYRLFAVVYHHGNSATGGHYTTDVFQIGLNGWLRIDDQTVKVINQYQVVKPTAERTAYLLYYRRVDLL
UCHL1, sequence (P09936 whole entry, looked up): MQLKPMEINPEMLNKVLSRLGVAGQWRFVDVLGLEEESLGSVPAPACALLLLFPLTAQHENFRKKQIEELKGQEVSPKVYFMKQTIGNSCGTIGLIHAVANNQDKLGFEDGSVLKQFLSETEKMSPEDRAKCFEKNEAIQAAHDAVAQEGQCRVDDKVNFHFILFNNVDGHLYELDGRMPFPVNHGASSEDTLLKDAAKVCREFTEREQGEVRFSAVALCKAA
USP16, sequence (Q9Y5T5 whole entry, looked up): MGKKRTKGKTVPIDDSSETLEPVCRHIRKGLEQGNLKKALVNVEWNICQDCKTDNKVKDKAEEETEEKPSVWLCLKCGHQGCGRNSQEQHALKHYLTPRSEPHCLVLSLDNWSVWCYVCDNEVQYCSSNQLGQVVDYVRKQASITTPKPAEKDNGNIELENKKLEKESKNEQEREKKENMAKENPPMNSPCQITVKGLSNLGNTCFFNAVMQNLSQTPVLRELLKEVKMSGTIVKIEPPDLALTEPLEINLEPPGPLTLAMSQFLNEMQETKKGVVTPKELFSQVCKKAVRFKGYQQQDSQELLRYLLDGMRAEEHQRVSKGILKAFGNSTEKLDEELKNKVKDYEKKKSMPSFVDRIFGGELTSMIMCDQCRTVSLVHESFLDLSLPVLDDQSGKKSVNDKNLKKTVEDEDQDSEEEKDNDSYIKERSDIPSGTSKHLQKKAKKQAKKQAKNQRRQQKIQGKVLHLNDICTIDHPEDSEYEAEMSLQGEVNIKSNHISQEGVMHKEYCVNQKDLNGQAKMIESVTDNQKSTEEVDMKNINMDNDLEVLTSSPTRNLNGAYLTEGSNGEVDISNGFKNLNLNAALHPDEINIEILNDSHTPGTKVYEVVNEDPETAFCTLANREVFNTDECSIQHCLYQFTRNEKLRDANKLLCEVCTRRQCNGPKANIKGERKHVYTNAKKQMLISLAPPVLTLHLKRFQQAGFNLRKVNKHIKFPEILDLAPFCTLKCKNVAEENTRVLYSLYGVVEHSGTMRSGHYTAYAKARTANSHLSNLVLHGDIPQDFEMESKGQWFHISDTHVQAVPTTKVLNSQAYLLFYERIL

## Cc1conc1C1CN(C(=O)CCl)C1
[1]
  log2 ratio of Biotin-Ahx-Ub-VS probe labelling: -0.688
[2]
  log2 ratio of Biotin-Ahx-Ub-VS probe labelling: -1.6 (active)
[3]
  log2 ratio of Biotin-Ahx-Ub-VS probe labelling: -0.125
[4]
  log2 ratio of Biotin-Ahx-Ub-VS probe labelling: -0.499
[5]
  log2 ratio of Biotin-Ahx-Ub-VS probe labelling: -2.04 (active)
[6]
  log2 ratio of Biotin-Ahx-Ub-VS probe labelling: -0.637
[7]
  log2 ratio of Biotin-Ahx-Ub-VS probe labelling: -0.912
[8]
  log2 ratio of Biotin-Ahx-Ub-VS probe labelling: -0.254
[9]
  log2 ratio of Biotin-Ahx-Ub-VS probe labelling: -1.15 (active)
[10]
  log2 ratio of Biotin-Ahx-Ub-VS probe labelling: -0.0913
